# PubChem BioAssay (NCATS)
# Results filed as inconclusive are left out. The source made the active and inactive calls. Calls follow the shape of the dose curve; as a rule, active = well fitted inhibition curve with a large enough effect; inconclusive = small, poorly fitted or top-dose-only effect; inactive = flat fitted curve, though single readings scatter.
# Tested on: CRL-7250
# Test: qHTS assay to identify novel small-molecules to repurpose for Merkel cell carcinoma treatment (AID 1296009); also: nearly all actives have a fitted effect of over 60% in size
# Settings: MCC and control cell lines, CellTiter-Glo viability, 72 h; series mostly up to 92 µM; activity change, negative = cytotoxicity: at the top concentration
# Method in brief: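 Dose-response viability screen; 72 hr exposure at 37 degree celsius; CellTiter-Glo added, 10 min room temperature, luminescence read; RLUs scaled between no-cell and DMSO wells.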
row,SMILES,outcome
1,CC1CC(=O)C2C(O)(C1)CC(O)C13OC1c1c(O)cccc1C(=O)C23O (centres undefined),inactive
2,CC[C@H]1OC(=O)[C@H](C)[C@@H](OC2C[C@@](C)(OC)[C@@H](O)[C@H](C)O2)[C@H](C)[C@@H](OC2O[C@H](C)C[C@H](NC)[C@H]2O)[C@](C)(O)C[C@@H](C)CN(C)[C@H](C)[C@@H](O)[C@]1(C)O (some centres undefined),inactive
3,CC1(C)CC[C@]2(C(=O)O)[C@H](O)C[C@]3(C)C(=CCC4[C@@]5(C)CC[C@H](O[C@@H]6O[C@H](CO[C@@H]7OC[C@H](O)[C@H](O)[C@H]7O[C@@H]7OC[C@H](O)[C@H](O)[C@H]7O)[C@@H](O)[C@H](O)[C@H]6O)C(C)(C)C5CC[C@]43C)[C@@H]2C1 (some centres undefined),inactive [at 9.27 µM]
4,CC1(C)CC[C@]2(C(=O)O)CC[C@]3(C)C(=CCC4[C@@]5(C)CC[C@H](O)C(C)(C)C5CC[C@]43C)C2C1 (some centres undefined),inactive [at 17.4 µM]
5,CC/C(=C(\c1ccc(O)cc1)c1ccc(OCCNC)cc1)c1ccccc1,inactive
6,C[C@@H](NC(=O)C(=O)c1c[nH]c2ccc([N+](=O)[O-])cc12)c1ccccc1,inactive
7,CC(=O)OC1CC(C)C2(CCC3(CC(=O)OC3O)O2)C2(C)CCCC(C)(C)C12 (centres undefined),inactive [at 17.4 µM]
8,O=[N+]([O-])c1ccc(Oc2ccc3c(c2)CCC(c2ccccc2)O3)nc1 (centres undefined),inactive
9,COc1cc2ncnc(Nc3ccc(F)c(Cl)c3)c2cc1O,inactive
10,CCCN1CCC=C(c2cc(-c3ccc(C)cc3)no2)C1,inactive
11,COc1c2c(c(C)c3c1C(=O)OC3)OC1(C)CC(O)C34OC(OC)(CC(OC(C)=O)C3(C)C1C2)OC4(C)C (centres undefined),inactive [at 17.4 µM]
12,COc1cc(C(=O)OC[C@@]2(O)CO[C@@H](O[C@H]3[C@H](Oc4ccc(O)cc4)O[C@H](CO)[C@@H](O)[C@@H]3O)[C@@H]2O)cc(OC)c1O,inactive [at 17.4 µM]
13,CC1=C(C)C(=O)OC(C(C)C2C(O)CC3C4C5OC5C5(O)CC(OC6OC(CO)C(O)C(O)C6O)CC(O)C5(C)C4CCC32C)C1 (centres undefined),inactive [at 17.4 µM]
14,CCC/C=C1\OC(=O)C2=C1CCC(O)C2O (centres undefined),inactive
15,C[C@H]1CC[C@@]2(OC1)O[C@H]1CC3C4CC[C@H]5C[C@@H](O)CC[C@]5(C)C4=CC(=O)[C@]3(C)[C@H]1[C@@H]2C (some centres undefined),inactive [at 17.4 µM]
16,C=C1CC/C=C(/CO)C(=O)C[C@@H]2[C@@H]1C[C@@]2(C)COC(C)=O,inactive
17,COc1cccc(CN(C(=O)CC(C)(C)C)[C@H]2C[C@H](C(=O)N3CCNCC3)N(Cc3ccc4c(c3)OCO4)C2)c1,inactive
18,C=C(C(=O)O)[C@@H]1CC[C@H](C)[C@@H]2CC(=O)C(C)=C2C1,inactive
19,C/C=C/C=C/C(O)=C1/C(=O)[C@]2(C)C3/C(=C(O)/C=C/C=C/C)C(=O)C4(C)C1[C@]1(C)O[C@@]4(O)[C@@]3(C)O[C@@]12O,inactive [at 17.4 µM]
20,COC(=O)[C@H](O)[C@H]1C(C)(C)[C@H](OC(C)=O)[C@@]2(O)C(=O)[C@]1(C)C1CC[C@]3(C)C(CC(=O)O[C@H]3c3ccoc3)[C@]13O[C@@H]32 (some centres undefined),inactive [at 17.4 µM]

row,SMILES,outcome
1,NC(=O)C(O[C@@H]1O[C@H](CO[C@@H]2O[C@H](CO)[C@@H](O)[C@H](O)[C@H]2O)[C@@H](O)[C@H](O)[C@H]1O)c1ccccc1 (some centres undefined),inactive [at 17.4 µM]
2,C=C(COC(=O)CC(C)C)C1Cc2cc(C(C)=O)ccc2O1 (centres undefined),inactive
3,Cc1cc(Nc2nc(NC(C)c3ncc(F)cn3)ncc2Cl)n[nH]1 (centres undefined),inactive
4,O=C(NCc1ccc(OC(F)(F)F)cc1)C1c2ccccc2C(=O)N1C1CCOCC1 (centres undefined),inactive
5,COc1cc2c(c(O)c1OC/C=C(\C)CC/C=C(/C)CCC=C(C)C)CN(C(CCC(=O)O)C(=O)O)C2=O (centres undefined),inactive [at 17.4 µM]
6,NC(Cc1c[nH]c2ccccc12)C(=O)NC(CCC(=O)O)C(=O)O (centres undefined),inactive
7,O=c1c2ccccc2nc2n1CCC2O (centres undefined),inactive [at 92 µM]
8,CC(C)=CCCC1(C)Oc2cc3c(c4c2C2C(O4)C(C)(O)CCC21)CN(C(CCC(=O)O)C(=O)O)C3=O (centres undefined),inactive [at 17.4 µM]
9,Cn1c2ccc(F)cc2c2c(C(=O)N3CCCC3)cn(-c3ccccc3)c(=O)c21,inactive
10,C=C1CCC[C@]2(C)C[C@]3(O)OC(=O)C(C)=C3C[C@@H]12,inactive
11,C[C@@H]1C[C@@H](O)[C@@]2(CO)C(CO)=CCC[C@@H]2[C@@]12C[C@@H](c1ccoc1)OC2=O,inactive
12,CC(C)CC(=O)OC[C@H]1O[C@@](COC(=O)CC(C)C)(O[C@H]2O[C@H](CO)[C@@H](O)[C@H](O)[C@H]2OC(=O)CC(C)C)[C@@H](OC(=O)CC(C)C)[C@@H]1O,inactive [at 17.4 µM]
13,C[C@H]1[C@H](C)CC[C@]2(C(=O)O)CC[C@]3(C(=O)O)C(=CCC4[C@@]5(C)CC[C@H](O[C@@H]6O[C@@H](C)[C@H](O)[C@@H](O)[C@H]6O)C(C)(C)C5CC[C@]43C)[C@H]12 (some centres undefined),inactive [at 17.4 µM]
14,COc1cc([C@H]2OC[C@]3(OC(C)=O)[C@@H](c4ccc(O[C@@H]5O[C@H](CO)[C@@H](O)[C@H](O)[C@H]5O)c(OC)c4)OC[C@H]23)ccc1O,inactive [at 17.4 µM]
15,C=CC(C)(O)CC/C=C(\C)C1CC=C(C)C(=O)O1 (centres undefined),inactive
16,C=C(C(=O)O)[C@@H]1CC[C@@]2(C)CC[C@H](O)[C@@]2(C(C)=O)C1,inactive
17,O=C(O)CC1(O)C(=O)Nc2ccccc21 (centres undefined),inactive [at 92 µM]
18,COc1cc(C)c(C(=O)O[C@@H]2[C@H](O)[C@@H](CO)O[C@H]2n2ccc(=O)[nH]c2=O)c(OC)c1,inactive [at 17.4 µM]
19,C/C=C1\[C@H](O[C@@H]2O[C@H](CO)[C@@H](O)[C@H](O)[C@H]2O)OC=C(C(=O)OC)[C@H]1CC(=O)OC,inactive [at 17.4 µM]
